Our source for the inhibition values is PubChem BioAssay AID1626 (SRMLSC, 2009).

Values joined by “and” are separate entries in the source; they are usually repeats but may differ in a detail not shown here. Equal entries are not always repeated. In all, about 220,000 compounds went through this assay and about 2,000 (0.91%) were called active. Inconclusive results (about 2%) are left out. A selection follows. Results with a measured potency or affinity are listed apart. Unmarked numbers belong to inactive results. Cut-off read from the data, not from the text of the source: inconclusive = inhibition above about 80% without an active follow-up result; inactive = below that; test concentration not stated here.

A short description of this test: M. tuberculosis H37Rv growth inhibitors, H37Rv strain (AID 1626).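 Note: bacteria incubated seven days before Alamar blue readout; 0% = bacteria only wells and 100% = bacteria with antibiotic wells.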 Particulars: active compounds read high, concentration not given here.
A word on the inhibition: it is the drop in the measured response relative to a control, in per cent. As for `CN(C)c1ccc(C=C2C(=O)OC(C)(C)OC2=O)cc1`, the inhibition is -0.63%.
The value for `COc1ccc(C=C2C(=O)OC(C)(C)OC2=O)cc1OC` was -16.1%; that for `COC(=O)CN(c1ccccc1)S(=O)(=O)c1cc(Br)ccc1OC` was 5.26%.
As for `CCOC(=O)Cc1csc(NC(=O)c2ccc(C)cc2)n1`, the inhibition is -1.68%.
The value for `CCOC(=O)Cc1csc(NC(=O)c2cc3c(s2)CCCC3)n1` was 6.6%.
As for `COc1ccccc1/C=C/C(=O)c1ccc(NC(C)=O)cc1`, the figure is 94.1%; as for `CSc1ccc(/C=C/C(=O)Nc2ccccc2)cc1`, 33.9%; as for `CCOC(=O)Nc1ccc(C(=O)/C=C/c2ccccc2)cc1`, 10.2%.
The value for `CCOc1ccc(C(=O)/C=C/c2ccc(SC)cc2)cc1` was -1.12%.
Regarding `CSc1ccc(/C=C/C(=O)c2ccc(NC(=O)C(C)C)cc2)cc1`, the inhibition is 75.2%.
As for `Cc1ccc(/C=C/C(=O)c2ccc(O)cc2)cc1`, the figure is 11.5%; as for `O=C(Nc1nnc(CC2=CCCCC2)s1)Nc1ccccc1F`, -2.47%; as for `Cc1nnc2c3ccccc3c(-c3ccccc3)nn12`, 5.99%.
As for `CCCC(=O)c1c[nH]c(C(=O)NCc2ccco2)c1`, the inhibition was -9.43%.
For the compound `Cc1ccc(Cn2cc(/C=N/NC(=O)Cc3nnc(NC(=O)c4ccc(C)cc4)s3)c3ccccc32)cc1`, the inhibition was 7.8%.
The value for `O=C(CCNC(=O)c1ccco1)NCc1ccccc1` was 0.15%; that for `COc1ccc(CCNc2nc(N3CCOCC3)nc(N3CCOCC3)n2)cc1OC` was 8.14%.
As for `COc1ccc(N2CCN(c3nc(NCCc4ccc(OC)c(OC)c4)nc(OC)n3)CC2)cc1`, the figure is 34.2%; as for `CC(C)CCN1CCN(Cc2ccc(C#CC(C)(C)O)s2)CC1CCO` (stereo unspecified), 9.71%; as for `CC(=O)c1ccc(-c2ccc(C(=O)N3CCCc4ccccc43)o2)cc1`, 17.9%.
The value for `CSc1sc(-c2ccnc(=S)[nH]2)c(-c2ccccc2)c1C#N` was -4.19%.
Take `Cc1ccc(C(=O)NCc2ccccc2)cc1Br`: the inhibition was -8.73%.
With `COc1ccccc1NC(=O)CSCc1nc2ccccc2[nH]1`, the inhibition was -0.98%.
Take `CCOC(=O)N1CCN(CCC(=O)Nc2cccc(Br)c2)CC1`: the inhibition was -0.92% and -12.2%.
As to `O=C(CSCc1nc2ccccc2[nH]1)Nc1ccccc1`, the inhibition is 0.99%.
The value for `Cc1ccc(NC(=O)CNCc2ccccc2)c(Br)c1` was -0.29%; that for `CCOC(=O)N1CCN(CCC(=O)Nc2ccc(Br)cc2)CC1` was -16.8%; that for `COC(=O)Nc1ccc(Oc2ccccc2)cc1` was -4.37%.
The value for `O=C(CNCc1ccccc1)Nc1ccc(F)cc1` was -5.31%.
For the compound `CCc1cccc(NC(=S)N(CCCN2CCOCC2)C(C)c2cc3cccc(OC)c3o2)c1` (stereo unspecified), the inhibition was -11.9%.
The value for `COc1ccc(CNC(=O)CCSCc2cccc(Cl)c2)c(OC)c1` was -4.73%; that for `O=C(Nc1nc(-c2ccc(S(=O)(=O)N3CCCC3)cc2)cs1)c1ccco1` was 7.57%; that for `COCCOCCn1c(/C=C/c2ccccc2)nc2ccccc21` was 11%.
As for `O=S(=O)(NCc1ccccc1)c1ccccc1Br`, the figure is 4.19%.
The value for `CCN(CC)S(=O)(=O)c1ccc2c(c1)nc(CCC(=O)Nc1ccccc1Cc1ccccc1)n2CC` was -0.79%; that for `COc1ccc(/C=C2\SC(=S)NC2=O)cc1OS(=O)(=O)c1ccc(NC(C)=O)cc1` was -3.97%; that for `Cc1ccccc1N(CC(=O)Nc1ccccc1C(=O)O)S(C)(=O)=O` was -1.04%.
Consider `CCN(CC)c1nc(-c2nn[nH]n2)nc(N(CC)CC)n1`, for which the inhibition is -3.01%.
As for `O=C(O)/C=C\C(=O)Nc1ccc(Oc2ccccc2)cc1`, the inhibition was -4.64%.
For `CCOC(=O)C(=O)Nc1ccc(Oc2ccccc2)cc1`, the inhibition was -13.3%.
The value for `CC(C)(C)NC(=O)C1CC(=O)OC12CCOC(C)(C)C2` (stereo unspecified) was 0.06%; that for `COC(=O)CN(c1ccccc1)S(=O)(=O)c1ccc(F)cc1` was -4.89%.
As for `O=[N+]([O-])C(=c1ccc2c(c1)N1C3=C(CCCC3)CC3CCCCC31N=2)[N+](=O)[O-]` (stereo unspecified), the figure is -8.62%; as for `CC(=O)c1ccc(NC(=O)CSC(C)C)cc1`, 0.93%; as for `O=C(CSCC(=O)NC1CC1)Nc1ccccc1`, -9.05%.
The value for `O=C(CSCC(=O)NC1CCCC1)Nc1ccccc1` was 6.01%; that for `CC(=O)c1ccc(NC(=O)CSCCO)cc1` was -4.48%; that for `CC(=O)Nc1ccc(S(=O)(=O)N2CCN(C(C)CCc3ccccc3)CC2)cc1` (stereo unspecified) was -9.9%.
On to `CCc1ccc(OCCCC(=O)O)c(Br)c1`, for which the inhibition was -8.18%.
`COC(=O)c1ccc(COc2ccc3c4c(c(=O)oc3c2)CCC4)o1`: the inhibition was -7.47%.
The value for `Cc1cc(C)n2nc(SCC(=O)N/N=C/c3cccc(Br)c3)nc2n1` was -4.74%.
As for `O=C(NC1(C(F)(F)F)C(=O)Nc2c1c(=O)[nH]c(=O)n2Cc1ccco1)C1CC1` (stereo unspecified), the figure is 1%; as for `C=CCNC(=O)CSc1nnc(-c2ccccc2Cl)n1-c1c(C)n(C)n(-c2ccccc2)c1=O`, -3.15%.
The value for `COc1ccc(CCNC(=O)CSc2cn(Cc3cccc(C)c3)c3ccccc23)cc1OC` was 4.76%; that for `CCc1nc2c(c(=O)[nH]1)C1(CCCC1)Cc1ccccc1-2` was 12.8%; that for `O=c1[nH]c(NCCO)nc2c1C1(CCCC1)Cc1ccccc1-2` was -4.7%.
Consider `O=c1[nH]c(CN(CCO)CCO)nc2c1C1(CCCCC1)Cc1ccccc1-2`, for which the inhibition is 8.33%.
As for `O=c1[nH]c(NCCO)nc2c1C1(CCCCC1)Cc1ccccc1-2`, the figure is -9.4%; as for `COc1cccc2c3c(c(C)nc12)CC(C)O3` (stereo unspecified), -3.67%.
As for `Cc1cc2c(C)nc3ccccc3c2o1`, the figure is -3.45%; as for `Cc1cc(C(=O)NNC(=O)CCCCC(=O)NNC(=O)c2cc(C)[nH]n2)n[nH]1`, 1.69%; as for `O=C(CCCSc1nc(-c2ccco2)cc(C(F)(F)F)n1)Nc1ccc2c(c1)OCO2`, 6.6%.
For the compound `Cc1noc2ncnc(Sc3ccccc3Cl)c12`, the inhibition is 8.85%.
As for `Cc1ccccc1Sc1ncnc2onc(C)c12`, the figure is -3.01%.
As for `CCn1c(SCc2ccc(C(=O)Nc3nccs3)cc2)nnc1-c1ccc(NC(C)=O)cc1`, the figure is 0.27%; as for `CCn1c(SCc2ccc(C(=O)Nc3nccs3)cc2)nnc1-c1ccc(N)cc1`, 2.31%; as for `COC(=O)CNC(=O)c1cn(CC(C)C)c(=O)c2cc(OC)c(OC)cc12`, -2.81%.
The value for `CC1CC(=O)c2cnc(N3CCOCC3)nc2C1` (stereo unspecified) was 5.78%.
Consider `O=C(CSc1nnnn1C1CCCC1)NCc1ccccc1`, for which the inhibition was -3.18%.
As for `COc1ccc(OCC(O)Cn2c(=N)n(CCN3CCOCC3)c3ccccc32)cc1` (stereo unspecified), the figure is 3.12%.
The value for `CCCCn1c(=N)n(CC(O)COc2cccc(C)c2)c2ccccc21` (stereo unspecified) was 0.69%; that for `CCCn1c(=N)n(CC(O)COc2cccc(C)c2)c2ccccc21` (stereo unspecified) was 4.16%.
`N=c1n(CCN2CCCCC2)c2ccccc2n1CC(O)COc1ccccc1` (stereo unspecified): the inhibition is -5.72%.
As for `CC(C)N1CCN(Cc2nc3c(s2)CCCC3)CC1CCO` (stereo unspecified), the figure is -2.24%.
The value for `COc1cc([C@@H]2c3cc4c(cc3[C@@H](NC3CCN(Cc5ccccc5)CC3)[C@H]3COC(=O)[C@H]23)OCO4)cc(OC)c1O` was 51.2%; that for `CC1=C(C(=O)OCc2ccc(C)cc2)C(c2ccc(O)c([N+](=O)[O-])c2)NC(=O)N1` (stereo unspecified) was -1.03%; that for `COc1ccc(S(=O)(=O)N(CC(=O)NCC2CCCO2)c2ccccc2)cc1OC` (stereo unspecified) was -6.11%.
As for `Cc1cc(-c2ccc(Cl)cc2Cl)c(C#N)c(=O)[nH]1`, the figure is -3.23%.
For the compound `Cc1ncn2cc(-c3ccc(Cl)cc3Cl)[nH]c(=O)c12`, the inhibition was 11.2%.
As for `O=c1[nH]c(=O)n(-c2ccccc2)c2c1C(C(F)(F)F)(C(F)(F)F)N=C(CCC1CCCCC1)N2`, the figure is -0.92%; as for `Cc1nc(N2CCCCC2)c2c(C)c(C(=O)Nc3ccccc3C(F)(F)F)sc2n1`, 1.26%; as for `Cc1nc(N2CCOCC2)c2c(C)c(C(=O)Nc3ccc(F)cc3F)sc2n1`, -1.7%.
As for `Cc1nc(N2CCOCC2)c2c(C)c(C(=O)Nc3ccccc3Cl)sc2n1`, the figure is 0.57%.
As for `Cc1nc(N2CCN(c3ccccn3)CC2)c2c(C)c(C(=O)Nc3ccc(F)cc3F)sc2n1`, the figure is 79.3%; as for `CCN=C1NN=C(c2cc(C)n(Cc3ccco3)c2C)CS1`, 8.94%; as for `CCN(CCCNC(=O)CN(C)S(=O)(=O)c1ccc2c(c1)CCC(=O)N2)c1cccc(C)c1`, -2.39%.
`O=C(COC(=O)C1CCN(S(=O)(=O)c2cccs2)CC1)Nc1ccccc1Br`: the inhibition was -7.27%.
The value for `CCCCn1c(=O)[nH]c2ccccc21` was 3.85%.
The value for `O=c1[nH]c2ccccc2n1CCCN1CCCCC1` was -2.47%.
Turning to `O=C(Nc1cccc(Cl)c1)/C(=C\c1cccnc1)NC(=O)c1ccco1`, the inhibition is 2.59%.
As for `Cc1ccc(OCCNC(=O)c2cccc(Oc3ccc(C(F)(F)F)cc3[N+](=O)[O-])c2)cc1`, the figure is 1.39%; as for `Oc1ccc2ccccc2c1CN1CCCC1`, 12.7%; as for `CN1CCN(Cc2c(O)ccc3cc(Br)ccc23)CC1`, 21%.
The value for `Cc1ccc2c(c1)C1CN(C)CCC1N2C(=O)c1cn(-c2ccccc2)nc1-c1ccccc1` (stereo unspecified) was 10.5%; that for `O=C(CNC(=O)c1ccc(-c2ccccc2)cc1)OCc1c(Cl)cccc1Cl` was -1.9%; that for `CC(=O)Nc1ccc(C(=O)NCC(=O)OCc2c(F)cccc2Cl)cc1` was -1.08%.
